From PubChem BioAssay AID1159580 (chemical genetic matrix, 2015)
The campaign covered roughly 5,500 compounds. About 2,000 (36%) were called active. Not shown: some 18% with an inconclusive outcome. No stated cut-off is given here; in the data, active means normalized growth mostly below about 0.91 (no sharp cut-off); inconclusive means no clear call, values can overlap the other calls; inactive means mostly above about 0.92. The list shows a part of the results.

Experiment: chemical genetic growth profiling, strain panel (AID 1159580);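 further: tested at 20 µM; growth read once vehicle control cultures reached saturation at 30 °C; 1 = growth at the plate median or of vehicle wells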
Settings: growth OD

Measured: normalized growth

CCCc1nc(C(C)(C)O)c(C(=O)OCc2oc(=O)oc2C)n1Cc1ccc(-c2ccccc2-c2nn[nH]n2)cc1
inactive: S. cerevisiae deletion strains, locus YKL009W, strain mrt4, stronger effect = lower value 0.957 | S. cerevisiae deletion strains, locus YKL068W, stronger effect = lower value 0.988 | S. cerevisiae deletion strains, locus YKL085W, strain MDH1 (second series), stronger effect = lower value 0.98 | S. cerevisiae deletion strains, locus YKL085W, strain MDH1, stronger effect = lower value 0.98 | S. cerevisiae deletion strains, locus YKL160W, strain elf1, stronger effect = lower value 0.994 | S. cerevisiae deletion strains, locus YKL190W, strain CNB1, stronger effect = lower value 1.01 | S. cerevisiae deletion strains, locus YKR001C, strain vps1, stronger effect = lower value 0.985 | S. cerevisiae deletion strains, locus YKR026C, strain gcn3, stronger effect = lower value 0.976 | S. cerevisiae deletion strains, locus YKR091W, strain srl3, stronger effect = lower value 0.981 | S. cerevisiae deletion strains, locus YLL001W, strain dnm1, stronger effect = lower value 0.972 | S. cerevisiae deletion strains, locus YLL026W, stronger effect = lower value 0.958 | S. cerevisiae deletion strains, locus YLL041C, strain sdh2, stronger effect = lower value 0.972 | S. cerevisiae deletion strains, locus YLR027C, strain aat2, stronger effect = lower value 0.984 | S. cerevisiae deletion strains, locus YLR039C, strain RIC1, stronger effect = lower value 0.981 | S. cerevisiae deletion strains, locus YLR058C, strain SHM2, stronger effect = lower value 0.988 | S. cerevisiae deletion strains, locus YLR102C, strain apc9, stronger effect = lower value 0.989 | S. cerevisiae deletion strains, locus YLR113W, strain HOG1, stronger effect = lower value 0.987 | S. cerevisiae deletion strains, locus YLR221C, strain rsa3, stronger effect = lower value 1.02 | S. cerevisiae deletion strains, locus YLR258W, strain gsy2, stronger effect = lower value 0.977 | S. cerevisiae deletion strains, locus YLR262C, strain YPT6 (second series), stronger effect = lower value 0.962 | S. cerevisiae deletion strains, locus YLR262C, strain YPT6, stronger effect = lower value 0.987 | S. cerevisiae deletion strains, locus YLR268W, strain sec22, stronger effect = lower value 0.971 | S. cerevisiae deletion strains, locus YLR320W, strain mms22, stronger effect = lower value 1.01 | S. cerevisiae deletion strains, locus YLR330W, strain CHS5, stronger effect = lower value 0.995 | S. cerevisiae deletion strains, locus YLR342W, strain FKS1 (second series), stronger effect = lower value 0.977 | S. cerevisiae deletion strains, locus YLR342W, strain FKS1, stronger effect = lower value 0.978 | S. cerevisiae deletion strains, locus YLR357W, strain rsc2, stronger effect = lower value 0.985 | S. cerevisiae deletion strains, locus YLR370C, strain arc18, stronger effect = lower value 0.947 | S. cerevisiae deletion strains, locus YLR371W, strain rom2, stronger effect = lower value 0.985 | S. cerevisiae deletion strains, locus YLR384C, strain iki3, stronger effect = lower value 0.977 | S. cerevisiae deletion strains, locus YLR418C, strain cdc73, stronger effect = lower value 0.952 | S. cerevisiae deletion strains, locus YML016C, strain PPZ1, stronger effect = lower value 0.993 | S. cerevisiae deletion strains, locus YML032C, strain rad52, stronger effect = lower value 0.993 | S. cerevisiae deletion strains, locus YML120C, strain ndi1, stronger effect = lower value 0.97 | S. cerevisiae deletion strains, locus YML124C, strain tub3, stronger effect = lower value 0.984 | S. cerevisiae deletion strains, locus YMR058W, strain fet3, stronger effect = lower value 0.965 | S. cerevisiae deletion strains, locus YMR078C, strain ctf18, stronger effect = lower value 0.99 | S. cerevisiae deletion strains, locus YMR125W, strain sto1, stronger effect = lower value 0.932 | S. cerevisiae deletion strains, locus YMR129W, stronger effect = lower value 0.97 | S. cerevisiae deletion strains, locus YMR205C, strain PFK2, stronger effect = lower value 0.976 | S. cerevisiae deletion strains, locus YMR223W, strain ubp8, stronger effect = lower value 0.995 | S. cerevisiae deletion strains, locus YMR231W, strain pep5, stronger effect = lower value 0.967 | S. cerevisiae deletion strains, locus YMR263W, strain SAP30, stronger effect = lower value 1.02 | S. cerevisiae deletion strains, locus YMR307W, strain GAS1, stronger effect = lower value 0.894 | S. cerevisiae deletion strains, locus YNL067W, strain RPL9B, stronger effect = lower value 1.03 | S. cerevisiae deletion strains, locus YNL071W, strain lat1, stronger effect = lower value 0.977 | S. cerevisiae deletion strains, locus YNL128W, strain TEP1, stronger effect = lower value 1.02 | S. cerevisiae deletion strains, locus YNL153C, strain GIM3, stronger effect = lower value 0.996 | S. cerevisiae deletion strains, locus YNL183C, strain NPR1, stronger effect = lower value 0.963 | S. cerevisiae deletion strains, locus YNL209W, strain ssb2, stronger effect = lower value 0.971 | S. cerevisiae deletion strains, locus YNL233W, strain BNI4, stronger effect = lower value 0.992 | S. cerevisiae deletion strains, locus YNL248C, strain rpa49, stronger effect = lower value 0.969 | S. cerevisiae deletion strains, locus YNL250W, strain rad50, stronger effect = lower value 0.992 | S. cerevisiae deletion strains, locus YNL271C, strain bni1, stronger effect = lower value 0.992 | S. cerevisiae deletion strains, locus YNL298W, strain CLA4, stronger effect = lower value 0.975 | S. cerevisiae deletion strains, locus YNL307C, strain MCK1, stronger effect = lower value 0.992 | S. cerevisiae deletion strains, locus YNL322C, strain KRE1 (second series), stronger effect = lower value 0.972 | S. cerevisiae deletion strains, locus YNL322C, strain KRE1, stronger effect = lower value 0.997 | S. cerevisiae deletion strains, locus YNR049C, strain mso1, stronger effect = lower value 0.968 | S. cerevisiae deletion strains, locus YNR052C, strain pop2, stronger effect = lower value 0.99 | S. cerevisiae deletion strains, locus YOL006C, strain TOP1, stronger effect = lower value 0.998 | S. cerevisiae deletion strains, locus YOL012C, strain htz1 1.03 | S. cerevisiae deletion strains, locus YOL147C, strain pex11, stronger effect = lower value 0.998 | S. cerevisiae deletion strains, locus YOR001W, strain rrp6, stronger effect = lower value 0.943 | S. cerevisiae deletion strains, locus YOR061W, strain CKA2, stronger effect = lower value 0.989 | S. cerevisiae deletion strains, locus YOR069W, strain VPS5, stronger effect = lower value 0.994 | S. cerevisiae deletion strains, locus YOR070C, strain gyp1, stronger effect = lower value 0.992 | S. cerevisiae deletion strains, locus YOR080W, strain dia2, stronger effect = lower value 0.964 | S. cerevisiae deletion strains, locus YOR083W, strain WHI5, stronger effect = lower value 0.993 | S. cerevisiae deletion strains, locus YOR106W, strain vam3, stronger effect = lower value 0.969 | S. cerevisiae deletion strains, locus YOR136W, strain idh2, stronger effect = lower value 0.986 | S. cerevisiae deletion strains, locus YOR144C, strain elg1, stronger effect = lower value 0.985 | S. cerevisiae deletion strains, locus YOR184W, strain ser1, stronger effect = lower value 0.995 | S. cerevisiae deletion strains, locus YOR231W, strain MKK1, stronger effect = lower value 0.958 | S. cerevisiae deletion strains, locus YOR265W, strain rbl2, stronger effect = lower value 0.979 | S. cerevisiae deletion strains, locus YOR270C, strain vph1, stronger effect = lower value 1.01 | S. cerevisiae deletion strains, locus YOR290C, strain snf2, stronger effect = lower value 0.983 | S. cerevisiae deletion strains, locus YOR316C, strain cot1, stronger effect = lower value 0.989 | S. cerevisiae deletion strains, locus YPL051W, strain arl3, stronger effect = lower value 0.988 | S. cerevisiae deletion strains, locus YPL055C, strain LGE1, stronger effect = lower value 0.993 | S. cerevisiae deletion strains, locus YPL078C, strain atp4, stronger effect = lower value 0.961 | S. cerevisiae deletion strains, locus YPL106C, strain sse1, stronger effect = lower value 0.894 | S. cerevisiae deletion strains, locus YPL240C, strain hsp82, stronger effect = lower value 0.974 | S. cerevisiae deletion strains, locus YPL241C, strain CIN2, stronger effect = lower value 0.999 | S. cerevisiae deletion strains, locus YPL256C, strain CLN2, stronger effect = lower value 0.95 | S. cerevisiae deletion strains, locus YPR119W, strain clb2, stronger effect = lower value 0.992 | S. cerevisiae deletion strains, locus YPR141C, strain kar3, stronger effect = lower value 0.99 | S. cerevisiae deletion strains, locus YPR163C, strain tif3, stronger effect = lower value 0.981 | S. cerevisiae deletion strains, locus YPR167C, strain met16, stronger effect = lower value 0.982 | S. cerevisiae deletion strains, strain wtn01, stronger effect = lower value 0.981 | S. cerevisiae strains, strain wild type, stronger effect = lower value 1.02
